Assay results published in PubChem BioAssay AID449762 (Southern Research Specialized Biocontainment Screening …, 2010).
The whole screen tested about 330,000 compounds, of which about 1,900 (0.58%) were called active. Another 4% or so got no clear call; they are omitted. No stated cut-off is given here; in the data, inconclusive means inhibition above about 70% without an active follow-up result; inactive means below that. These entries were drawn from the full list. Potency and affinity values are given separately.

Assay: M. tuberculosis growth inhibition, HTS (AID 449762);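 further: bacterial growth assessed after seven days of incubation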
Conditions: M. tuberculosis H37Rv growth inhibition, 7H9 media; at 25 µM; stronger effect = higher value
For Cc1ccc(N2CC(C(=O)NC3=NCCS3)CC2=O)cc1 (centres undefined), the inhibition was 4.82% (inactive). With CCc1ccc2oc(-c3ccc(OC)cc3)cc(=Nc3cccc(C(=O)O)c3)c2c1 the inhibition was 39.4% (inactive). With COc1ccc(-c2cc(=Nc3c(C)n(C)n(-c4ccccc4)c3=O)c3ccccc3o2)cc1 the inhibition was 35.5% (inactive). For CNC(=O)c1cnn(-c2nc(-c3ccc(OC)cc3)cs2)c1C(F)(F)F, the inhibition was 9.09% (inactive). In the case of CCN1CCc2c(OCC(=O)Nc3ccccc3)cccc2C1=O, the inhibition is reported as -8.51% (inactive). For COc1cccc(-c2cc(C(F)(F)F)nc(N3CCC(C)CC3)n2)c1, the inhibition was 2.81% (inactive). For CC(=O)c1cccc(NC(=O)COC(=O)C2=COCCO2)c1, the inhibition was -0.86% (inactive). In the case of O=C(COC(=O)C1=COCCO1)NCc1ccc(F)cc1, the inhibition is reported as 5.31% (inactive). For COc1ccc(CNC(=O)COC(=O)C2=COCCO2)cc1, the inhibition was 12.1% (inactive). In the case of O=C(COC(=O)C1=COCCO1)Nc1ccccc1, the inhibition is reported as 65.9% (inactive). With CCCCN1C(=N)N([C@@H](C)CN2CCC[C@H]2CN2C(N)=NC[C@@H]2Cc2ccccc2)C[C@H]1Cc1ccccc1 the inhibition was 67.2% (inactive). With CCCCN1C(=N)N([C@@H](CCC)CN2CCC[C@H]2CN2C(N)=NC[C@@H]2Cc2ccccc2)C[C@H]1[C@H](C)CC the inhibition was 4.76% (inactive). In the case of Cc1nc2ccc(NC(=O)N3CCN(c4ccccn4)CC3)cc2s1, the inhibition is reported as -4.34% (inactive). For O=C(O)c1ccc(N=NN2CCCC2)cc1, the inhibition was -3.03% (inactive). For CNC(=O)c1cc2c(s1)CCCCCC2, the inhibition was -5.87% (inactive). In the case of CC1CCc2sc(C(=O)NC3CCCCC3)cc2C1 (centres undefined), the inhibition is reported as -9.17% (inactive). In the case of Nc1cccc(-c2ccc(CO)o2)c1, the inhibition is reported as 10.1% (inactive). With NC(=O)C1CCN(CC(=O)N2N=CCC2c2ccccc2)CC1 (centres undefined) the inhibition was -1.72% (inactive). In the case of CCC(=O)N1CCc2cc(S(=O)(=O)N3CCCC3)ccc21, the inhibition is reported as -9.42% (inactive). In the case of Cc1occc1C(=O)NN=C1C2CC3CC(C2)CC1C3, the inhibition is reported as -8.34% (inactive). In the case of COc1ccc2[nH]c3c(N4CC(C)OC(C)C4)ncnc3c2c1 (centres undefined), the inhibition is reported as -0.53% (inactive). In the case of Cc1ccc2c(c1)[nH]c1c(N3CCN(Cc4ccccc4)CC3)ncnc12, the inhibition is reported as 3.28% (inactive). In the case of COc1cc2[nH]c3c(N4CCC(C(N)=O)CC4)ncnc3c2cc1OC, the inhibition is reported as 6.79% (inactive). For COc1ccc(N2CCN(c3ncnc4c3[nH]c3ccccc34)CC2)cc1, the inhibition was -0.78% (inactive). With Cc1ccc2[nH]c3c(N4CCOCC4)ncnc3c2c1 the inhibition was -3.57% (inactive). For COc1cc2[nH]c3c(N4CCN(c5ccc(Cl)cc5)CC4)ncnc3c2cc1OC, the inhibition was -5.15% (inactive). In the case of O=C(COC(=O)c1ccccc1NS(=O)(=O)c1cccs1)NC1CCCCC1, the inhibition is reported as 4.13% (inactive). With CCCCOc1ccc(C(=O)NCC(=O)NC2CCC(C)CC2)cc1 (centres undefined) the inhibition was 9.03% (inactive). For Cc1c(NC(=O)Nc2ccc(C(C)(C)C)cc2)c(=O)n(-c2ccccc2)n1C, the inhibition was 1.52% (inactive). For Cc1cc(NC(=O)C(C)C)ncc1NC(=O)c1ccco1, the inhibition was 4% (inactive). With Cn1c(SCc2ccccn2)nnc1-c1cnccn1 the inhibition was -3.38% (inactive). For O=S(=O)(Nc1ccccc1N1CCOCC1)c1c(F)cc(F)cc1Br, the inhibition was -10.8% (inactive). With CCN(C[C@H]1N[C@@](Cc2ccccc2)(C(=O)OC)[C@H]2C(=O)N(Cc3ccccc3)C(=O)[C@@H]12)C(=O)Nc1ccc(F)cc1 the inhibition was 3.17% (inactive). In the case of CCN(C[C@H]1N[C@@](CC)(C(=O)OC)[C@H]2C(=O)N(Cc3ccccc3)C(=O)[C@@H]12)C(=O)Nc1ccc(C(F)(F)F)cc1, the inhibition is reported as -6.29% (inactive). For COc1ccc(CNC(=O)/C=C/c2ccc(OCCCF)cc2)cc1, the inhibition was 0.02% (inactive). With O=C(/C=C/c1ccc(OCCCF)cc1)Nc1ccnc(-c2cccnc2)n1 the inhibition was -3.34% (inactive). For CC(C)(C)NC(=O)C(=O)NNC(=O)c1ccco1, the inhibition was -5.31% (inactive). In the case of Cc1ccccc1N(CC(=O)NCc1ccncc1)S(C)(=O)=O, the inhibition is reported as 1.64% (inactive). For CSc1ccc(C(=O)C2CCCN(C(=O)c3nonc3C)C2)cc1 (centres undefined), the inhibition was 12.6% (inactive). In the case of CSc1ccc(C(=O)C2CCCN(C(=O)c3ccc4c(c3)OCO4)C2)cc1 (centres undefined), the inhibition is reported as 1.02% (inactive). With Cc1ccc(Cn2c([N+](=O)[O-])cnc2C)cc1 the inhibition was 2.64% (inactive). In the case of Cc1ccc(S(=O)(=O)N(C)CC(=O)Nc2ccc3c(c2)OCO3)cc1, the inhibition is reported as -3.43% (inactive). In the case of Cc1ccc(C(=O)OCN2C(=O)c3ccccc3C2=O)c(O)c1, the inhibition is reported as 2.23% (inactive). In the case of CNC(=O)C12CC3CC(C1)CC(c1ccc(C)cc1)(C3)C2, the inhibition is reported as 5.19% (inactive). In the case of COc1ccccc1NC(=O)C12CC3CC(C1)CC(c1ccc(C)cc1)(C3)C2, the inhibition is reported as -6.68% (inactive). For COCC1CCN(Cc2nc(Cc3ccccc3Cl)no2)CC1, the inhibition was 4.51% (inactive). With COC(=O)Cn1c(=NC(=O)C(C)(C)C)sc2c(C)cc(C)cc21 the inhibition was -0.87% (inactive). For CC(C)C[C@]1(c2ccccc2)ON(c2ccccc2C(F)(F)F)C1=O, the inhibition was -1.86% (inactive). For CC[C@]1(c2ccccc2C)ON(c2ccccc2C(F)(F)F)C1=O, the inhibition was 0.115% (inactive). For CN1CCN(CCCNC(=O)CCCOc2cc(=O)n(C)c3ccccc23)CC1, the inhibition was -3.75% (inactive). With CCCCCCCN1C(N(C)C)=NC[C@@H]1Cc1ccccc1 the inhibition was 1.63% (inactive). With Cc1cccc(-n2ccc(=O)c(C(=O)Nc3ccc(S(=O)(=O)Nc4nccc(C)n4)cc3)n2)c1 the inhibition was 6.8% (inactive). In the case of CCOC(=O)c1cccc(NS(=O)(=O)c2c(C)[nH]c(C)c2C(=O)N2CCCC2)c1, the inhibition is reported as 12.7% (inactive). In the case of COC(=O)/C(C#N)=C/c1ccc(-c2ccc(S(N)(=O)=O)cc2)o1, the inhibition is reported as -0.94% (inactive). For Cc1cc(NC(=O)/C(C#N)=C/c2ccc(-c3ccc(SC(F)F)cc3)o2)n(-c2ccccc2)n1, the inhibition was 4.12% (inactive). In the case of C=CCn1c(O)c(C(C)=Nc2cccc(C(=O)O)c2)c(=O)[nH]c1=O, the inhibition is reported as -1.56% (inactive). In the case of Cc1cc(C(=O)NNC(=O)c2sccc2C)c(C)o1, the inhibition is reported as -4.39% (inactive). With CCN1CCN(C(c2cccs2)C(C)NS(=O)(=O)c2ccc(Br)cc2)CC1 (centres undefined) the inhibition was -2.6% (inactive). In the case of O=C(Nc1nccs1)c1ccc(S(=O)(=O)N2CCCCC2)cc1, the inhibition is reported as -7.33% (inactive). For CSCCC(NC(=O)COc1ccccc1)C(=O)NCCOc1ccc(C)cc1 (centres undefined), the inhibition was 1.39% (inactive). With COc1ccc(OC)c(S(=O)(=O)Nc2cc3c4c(c2)CCC(=O)N4CCC3)c1 the inhibition was -8.72% (inactive). For Cc1cc(C(=O)CCl)c(C)n1-c1c(C)n(C)n(-c2ccccc2)c1=O, the inhibition was 64.9% (inactive). For CC(=O)c1c(C(C)=O)c(C)n(-c2cccc([N+](=O)[O-])c2)c1C, the inhibition was 4.11% (inactive). With N#CCCCCn1c(-c2cncs2)nc2ccccc21 the inhibition was -10.4% (inactive). For Oc1ccc(C=NCCc2ccccc2)cc1, the inhibition was 0.33% (inactive). With CCSc1nc2ccccc2n1Cc1cccc([N+](=O)[O-])c1 the inhibition was -1.33% (inactive). With Cc1ccc(OC(=O)c2ccc(C)c(C)c2)cn1 the inhibition was 38.4% (inactive). In the case of CCCCOc1ccc(C(=O)Oc2cccnc2)cc1, the inhibition is reported as 50% (inactive). For CO/N=C/C(C#N)=C/c1ccc(OC)c(OC)c1, the inhibition was 2.72% (inactive). In the case of CCCCn1c2ccccc2c2cc(CC(N)=O)ccc21, the inhibition is reported as 2.07% (inactive). With O=C(CNC(=O)c1ccco1)OCc1ccc(C(=O)c2ccccc2)cc1 the inhibition was 14.1% (inactive). With O=C(CCC(=O)OCc1ccc(Br)cc1)Nc1ccccc1 the inhibition was -10.8% (inactive). In the case of COc1ccc(C(=O)NCC(=O)NCC(=O)OCc2ccc(Cl)cc2)cc1, the inhibition is reported as 8.99% (inactive). In the case of COc1ccc(CCNC(=O)c2ccc(Cl)cc2)cc1, the inhibition is reported as 15.5% (inactive). With COc1ccc(NC(=O)CCC(=O)OCc2ccc(C(=O)Oc3ccc(Cl)cc3)cc2)cc1 the inhibition was -10.2% (inactive). For O=C(CNC(=O)c1ccco1)NCC(=O)OCc1ccc(C(=O)Oc2ccc(Cl)cc2)cc1, the inhibition was -2.15% (inactive). With O=C1CN(C(=O)CSc2ccc(-c3ccc(F)cc3)nn2)c2ccccc2N1 the inhibition was -6.46% (inactive). With Cc1ccnc(N=Cc2nc(-c3ccccc3Br)oc2O)c1 the inhibition was 2.41% (inactive). With Cc1nc(CCNC(=O)c2cc(COc3ccc(F)cc3Cl)on2)sc1C the inhibition was 12.2% (inactive). For COc1ccc(-c2nc3c(c(=O)[nH]c(=O)n3Cc3ccccc3)n2CCO)cc1, the inhibition was -6.32% (inactive). With CCCOc1ccc(-c2nc3c(c(=O)[nH]c(=O)n3Cc3ccccc3)n2CCO)cc1OCC the inhibition was -0.79% (inactive). For CC(C)c1nc2ccc(Br)cn2c1NC1CCCC1, the inhibition was -4.28% (inactive). With CC(Sc1nnc(N)s1)C(=O)NNC(=O)c1cccc(Cl)c1 (centres undefined) the inhibition was 0.75% (inactive). With CC1(C)C=Cc2c(ccc3c2OC[C@H](c2ccc(O)cc2O)C3)O1 the inhibition was 9.89% (inactive). With CC1(C)C=Cc2c(ccc3c2OC[C@@H](c2ccc(O)cc2O)C3)O1 the inhibition was 4.54% (inactive). For COc1cccc(C(=O)NC(=S)N2c3ccccc3CC2C)c1OC (centres undefined), the inhibition was -5.31% (inactive). For CC1Cc2ccccc2N1C(=S)NC1CCCC1 (centres undefined), the inhibition was -1.79% (inactive). In the case of O=C(Nc1ccccc1N1CCCCC1)c1cccc(Cl)c1, the inhibition is reported as 8.39% (inactive). For CCC(C)c1ccc(S(=O)(=O)N2CCN(CC(O)CN3CCOCC3)CC2)cc1 (centres undefined), the inhibition was -16.5% (inactive). For CCCOc1ccc(-c2cn3ccccc3n2)cc1[N+](=O)[O-], the inhibition was 2.24% (inactive). With COc1ccc2c(c1)CC/C(=C/c1cc(OC)c(OC)c(OC)c1)C2=O the inhibition was 50% (inactive). With COc1ccc2c(c1)C(=O)/C(=C/C=C/c1ccccc1)CC2 the inhibition was 6.15% (inactive). For O=C(Nc1ccc(C(=O)NCCCN2CCN(c3ccccc3)CC2)cc1)C1=CSCCO1, the inhibition was 4.06% (inactive). For CC1CCCN(CCCNC(=O)c2ccc(NC(=O)C3=CSCCO3)cc2)C1 (centres undefined), the inhibition was -0.6% (inactive).
